Inconclusive results are not listed. Active and inactive are the calls of the source. How the source made its calls, unless noted: active means hit-call score of the fitted dose curve at least 0.9, where 1 is the maximum; inconclusive means response in the unintended direction; inactive means score below 0.9.

Assay [1] is described as follows: VALA_MIGHUV1_ScratchOnly_WoundArea: VALA Sciences human Umbilical Vein Endothelial Cell Migration (MIGHUV) Assay, Area of Scratch Wound Inhibited Recovery (AID 2284336). The method in brief: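 Wound area remaining after 24 h recovery imaged by Hoechst nuclear fluorescence in scratched HUVEC cultures, chemicals added within 30 min of scratching across a 6-point series. Gain of signal fitted against 0.1% DMSO; cytochalasin D positive control.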

Assay [2] is described as follows: VALA_TUBIPS_Agonist_CellCount: Viability Assessment in the VALA Sciences human iPS-derived Endothelial Tubule Formation (TUBIPS) Agonism Assay (AID 2284338).
In a further assay the test system is SERPINA7 (gene 6906). Put plainly: CCTE_GLTED_hTBG: CCTE's human Thyroxine-binding Globulin (TBG) Inhibition Assay, Great Lakes Toxicology and Ecology Division (GLTED) Lab (AID 2284343).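 Further: active chemicals lower fluorescence versus DMSO baseline by displacing probe.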 The method, boiled down:
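Cell-free displacement of the fluorescent probe ANSA from human thyroxine-binding globulin after 2 h exposure. Read-out at ex 380/em 475 nm; DMSO baseline.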

A short description of assay [3]: VALA_TUBIPS_Antagonist_CellCount: Viability Assessment in the VALA Sciences human iPS-derived Endothelial Tubule Formation (TUBIPS) Antagonism Assay (AID 2284335).
Assay [4] is described as follows: VALA_TUBHUV_Agonist_TubuleLength: VALA Sciences human Umbilical Vein Endothelial Tubule Formation (TUBHUV) Agonism Assay (AID 2284337). As for the experimental part:
VALA_TUBHUV_Agonist is a cell-based, multiplexed assay that uses human umbilical vein endothelial cells (HUVEC). Measurements were taken 72 hours after chemical dosing in a 96-well plate.VALA_TUBHUV_Agonist_TubuleLength is the one of two assay components measured from the VALA_TUBHUV_Agonist assay. It is designed to make measurements of tubulogenesis, a form of morphology reporter, as detected with fluorescence intensity signals by HCS Fluorescent Imaging technology. This VALA_TUBHUV1 assay was designed to detect chemical activation of tubulogenesis, i.e. agonism.Data from the assay component VALA_TUBHUV_Agonist_TubuleLength was analyzed at the endpoint, VALA_TUBHUV_Agonist_TubuleLength, in the positive analysis fitting direction relative to DMSO as the negative control and baseline of activity. Using a type of morphology reporter, gain-of-signal activity can be used to understand developmental effects. To generalize the intended target to other relatable targets, this assay endpoint is annotated to the neurodevelopment intended target family, where the subfamily is tubulogenesis.
[…]

The nature of assay [5]: CCTE_Mundy_HCI_iCellGluta_NOG_NeuronCount: CCTE's Neurite Outgrowth Assay in iCellGluta cells for Neuron Count, Mundy Lab (AID 2284340).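 Further: cells fixed about 48 h after compound addition.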 The method in brief:
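Neuron count read by automated high-content imaging of Hoechst 33342 and betaIII-tubulin/Alexa Fluor-488 labelling in human iPSC glutamatergic neurons. Activity fitted relative to DMSO.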

Assay [6] is described as follows: CCTE_Mundy_HCI_iCellGluta_NOG_NeuriteCount: CCTE's Neurite Outgrowth Assay in iCellGluta cells for Neurite Count, Mundy Lab (AID 2284342).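 Further: chemical exposure about 48 hours starting 2 hours after plating.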 Here is the method: CCTE_Mundy_HCI_iCellGluta_NOG is a multiplexed, cell-based-readout assay that uses iCell GlutaNeurons from FUJIFILM Cellular Dynamics, Inc. (FCDI), human glutamatergic enriched neurons derived from induced pluripotent stem (iPS) cells, with measurements taken at 50.33 hours after chemical dosing in a microplate: 96-well plate.CCTE_Mundy_HCI_iCellGluta_NOG_NeuriteCount is one of four components of the CCTE_Mundy_HCI_iCellGluta_NOG assay. It measures neurite outgrowth related to number of neurites using High Content Imaging of fluorescently labelled markers.Data from the assay component CCTE_Mundy_HCI_iCellGluta_NOG_NeuriteCount was analyzed at the endpoint CCTE_Mundy_HCI_iCellGluta_NOG_NeuriteCount in the positive analysis fitting direction relative to DMSO as the negative control and baseline of activity. Using a type of morphology reporter, loss-of-signal activity can be used to understand developmental effects.
Exposure starts 2 hours post-plating by adding 10 ul of the working solution to 90 ul of media in the wells for a 1/10 dilution. Forty-eight hours after chemical treatment cells are fixed by direct addition of 100 ul of warm (37C) Dulbecco's phosphate buffered saline (DPBS) fixative solution containing 8% paraformaldehyde, 8% sucrose, and 0.1% of 3 mg/ml Hoechst 33342 into each well. Primary antibodies are prepared by dilution in Immunocytochemical Staining Buffer (ISB), 10X Dulbecco's PBS, 0.1% Saponin, 5% Bovine Serum Albumin, 0.5% NaN3 (Sodium Azide) and betaIII-tubulin (rabbit anti-betaIII-tubulin, 1:800) followed by Alexa Fluor-488 secondary (1:500) to label neuronal cell bodies and neurites. A Cellomics ArrayScan VTi HCS Reader is used for automated image acquisition and analysis of neurite outgrowth.

The subject of assay [7] is SRY-box transcription factor 17 (SOX17) Protein Expression, Deisenroth Lab, SOX17 (gene 64321). Put plainly: CCTE_Deisenroth_DEVTOX-GLR_legacy_Sox17: (Legacy) CCTE's DevTox GLR-Endo Assay Evaluation of SRY-box transcription factor 17 (SOX17) Protein Expression, Deisenroth Lab (AID 2284341; active means hit-call score of the fitted dose curve at least 0.9, where 1 is the maximum; inactive means score below 0.9). To be noted: actives raise or lower the signal. Here is the method:
CCTE_Deisenroth_DEVTOX-GLR_legacy assay is a cell-based, multiplex-readout assay that uses RUES2-GLR, a human pluripotent cell line, with measurements taken at 48 hours after chemical dosing in a 384-well microplateCCTE_Deisenroth_DEVTOX-GLR_legacy_Sox17 is one of 4 assay components calculated from the CCTE_Deisenroth_DEVTOX-GLR_legacy assay and it measures an increase in the percentage of cells in an endoderm state. It is designed to make measurements of inducible reporter a form of fluorescent protein induction as detected with optical fluorescence microscopy. Percentage Sox17+ cells are determined by calculating the number of Sox17+ cells divided by cell count. A cell is Sox17+ if the cell Sox17 mean intensity is 5x BMAD above the pluripotent control median cell Sox17 mean. The assay endpoints were analyzed with bidirectional fitting relative to 0.2% DMSO control in the CCTE_Deisenroth_DEVTOX-GLR_Endo assay.Data from the assay component CCTE_Deisenroth_DEVTOX-GLR_legacy_Sox17 was analyzed into 1 assay endpoint. This assay endpoint, CCTE_Deisenroth_DEVTOX-GLR_legacy_Sox17, was analyzed with bidirectional fitting relative to DMSO as the negative control and baseline activity. Using a type of inducible reporter, gain or loss-of-signal activity can be used to understand changes in gene expression. Furthermore, this assay endpoint can be referred to as a primary readout, because this assay has produced multiple assay endpoints where this one serves as a measure of endoderm differentiation. To generalize the intended target to other relatable targets, this assay endpoint is annotated to the transcription factor intended target family, where the subfamily is SRY-related HMG-box.
All assay protocols are aligned to the DevTox GLR-Endo assay workflow. Cells are seeded into 384-well microplates for 24 hours prior to initiating differentiation in defined media for a total duration of 48 hours. A total of two chemical exposures are administered in 24-hour intervals during the 48-hour differentiation period. At the assay termination point, cells are fixed and stained with a fluorescent dye demarcating the nucleus. High-content imaging is used to acquire brightfield and fluorescent channel images across 5 fields per well. Cell identification and mean biomarker fluorescence intensities are calculated with image analysis software to determine the total cell counts for viability assessment and the biomarker expression frequency for each lineage-dependent assay. A typical experimental design tests a 10-point concentration series (1 nM - 200 uM) for 28 compounds in single technical replicate. Assay plate controls include non-differentiated pluripotent cells (baseline control), lineage-specific differentiated cells (differentiation control), and DMSO solvent exposed differentiated cells (solvent control). Experiments typically comprise a minimum of four experimental replicates (n=4).

Assay [8] concerns SRY-box transcription factor 2 (SOX2) Protein Expression, Deisenroth Lab, SOX2 (gene 6657). Put plainly: CCTE_Deisenroth_DEVTOX-GLR_legacy_Sox2: (Legacy) CCTE's DevTox GLR-Endo Assay Evaluation of SRY-box transcription factor 2 (SOX2) Protein Expression, Deisenroth Lab (AID 2284346; active means hit-call score of the fitted dose curve at least 0.9, where 1 is the maximum; inactive means score below 0.9). The method in brief:
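Read-out: fraction of Sox2+ cells by high-content fluorescence imaging of fixed RUES2-GLR cells after 48 h differentiation with two 24 h-spaced exposures. Positivity cutoff 5x BMAD above endoderm control median; 0.2% DMSO median subtracted.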

Assay [9] shares this test system. Put plainly: CCTE_Deisenroth_DEVTOX-GLR_Endo_SOX2: CCTE's DevTox GLR-Endo Assay Evaluation of SRY-box transcription factor 2 (SOX2) Protein Expression, Deisenroth Lab (AID 2284412). The method in brief: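 Endpoint is percent SOX2-positive cells (SOX2+ count/total cells) minus 0.2% DMSO control, from high-content imaging of fixed, nuclear-stained RUES2-GLR cells. Dosing twice at 24 h intervals over 48 h differentiation, 1 nM–200 uM in 10 points.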

For the molecule `Cc1cc(NC(=O)C(=O)O)cc(C)c1Oc1ccc(O)c2c1CCC2`, the result in assay [1] and in assay [2] was inactive. Also, the AC50 in the assay on SERPINA7 (gene 6906) is 0.667 µM (active).

With `CCCCC(CC)COC(=O)CC(C(=O)OCC(CC)CCCC)S(=O)(=O)O` (stereo not drawn), the result in assay [3] was inactive. In addition, the AC50 was 74.5 µM (active) in assay [1], 14.9 µM (active) in assay [4], 77.8 µM (active) in assay [2] and 1.95 µM (active) with SERPINA7 (gene 6906).

Take `CCOC(=O)C(C)(C)Oc1ccc(Cl)cc1`: the AC50 with SERPINA7 (gene 6906) is 24.9 µM (active).

On to `C[Si]1(C)O[Si](C)(C)O[Si](C)(C)O[Si](C)(C)O1`, for which the call in assay [5] and in assay [6] was inactive.

Turning to `Nc1ccc(S(=O)(=O)c2ccc(N)cc2)cc1`, the AC50 in the assay with SERPINA7 (gene 6906) is 50 µM (active).

Take `O=c1c(O)c(-c2ccc(O)c(O)c2)oc2cc(O)cc(O)c12`: the outcome in assay [3], in assay [1] and in assay [4] was inactive.

For the molecule `Oc1ccc2ccccc2c1N=Nc1ccccc1`, the result in assay [3], in assay [1] and in assay [4] was inactive. Further, the concentration at half-maximal activity (AC50) was 31.9 µM (active) in assay [2] and 22.2 µM (active) with SERPINA7 (gene 6906).

As to `Cc1ccc(C)c(O)c1C`, the AC50 in the assay with SERPINA7 (gene 6906) is 33.1 µM (active).

With `O=c1[nH]cc(F)c(=O)[nH]1`, the AC50 in assay [7] is 8.47 µM (active); in assay [8], 22 µM (active); in assay [9] it was 34.3 µM (active).

On to `COc1cccc2c1C(=O)c1c(O)c3c(c(O)c1C2=O)C[C@@](O)(C(=O)CO)C[C@@H]3O[C@H]1C[C@H](N)[C@H](O)[C@H](C)O1`, for which the AC50 is 4.93 µM (active) in assay [7], 0.107 µM (active) in assay [8] and 2.25 µM (active) in [9].

Take `COC(=O)c1ccc(O)cc1`: the result in [3] and in assay [2] was inactive.

Take `CC(=O)Oc1ccccc1C(=O)O`: the molecule was called inactive in assay [5], in assay [7], in [6], in assay [8] and in assay [9]. In the assay on SERPINA7 (gene 6906), the AC50 is 22.8 µM (active).

Regarding `CCCc1cc(=O)[nH]c(=S)[nH]1`, the call in assay [1], in assay [4], in assay [2], in assay [7] and in assay [8] was inactive.

In the case of `COc1cc(S(=O)(=O)O)c(C)cc1N=Nc1c(O)ccc2cc(S(=O)(=O)O)ccc12`, the AC50 in the assay with SERPINA7 (gene 6906) was 35 µM (active).

As to `CC1=C(/C=C/C(C)=C/C=C/C(C)=C/CO)C(C)(C)CCC1`, the AC50 is 33.5 µM (active) in assay [7] and 55.7 µM (active) in assay [8].

`COc1ccc2c(c1)c(CC(=O)O)c(C)n2C(=O)c1ccc(Cl)cc1`: the AC50 in [7] is 15.5 µM (active); in the assay with SERPINA7 (gene 6906), 1.71 µM (active); in assay [8], 17 µM (active); in [9], 6.34 µM (active).

For the molecule `C=CCOC(=O)c1ccccc1C(=O)OCC=C`, the AC50 in the assay with SERPINA7 (gene 6906) is 19.5 µM (active).

Take `Cc1cccc(Nc2cc(Cl)nc(SCC(=O)O)n2)c1C`: the AC50 in the assay on SERPINA7 (gene 6906) is 22 µM (active).

`OC[C@@H](O)[C@@H](O)[C@H](O)[C@H](O)CO`: the result in [3], in [4], in assay [2] and in assay [6] was inactive.

By AC50 is commonly meant the concentration giving half of the maximal activity seen.

Source of the values: PubChem BioAssay (EPA / NIEHS).
